# The list is not random: actives were taken first. Their share in the collection is about 11%.
# Luciferase inh – blocks purified firefly luciferase enzyme activity; purified P. pyralis luciferase, luminescence, biochemical; Potency, µM (titrated, usually from 115 µM), hits mostly inhibitors; hit rate 2.5% among 76,000; AID 1347043; note: nearly all actives have a fitted effect of over 65% in size
# Target sequence (P08659 whole entry, looked up): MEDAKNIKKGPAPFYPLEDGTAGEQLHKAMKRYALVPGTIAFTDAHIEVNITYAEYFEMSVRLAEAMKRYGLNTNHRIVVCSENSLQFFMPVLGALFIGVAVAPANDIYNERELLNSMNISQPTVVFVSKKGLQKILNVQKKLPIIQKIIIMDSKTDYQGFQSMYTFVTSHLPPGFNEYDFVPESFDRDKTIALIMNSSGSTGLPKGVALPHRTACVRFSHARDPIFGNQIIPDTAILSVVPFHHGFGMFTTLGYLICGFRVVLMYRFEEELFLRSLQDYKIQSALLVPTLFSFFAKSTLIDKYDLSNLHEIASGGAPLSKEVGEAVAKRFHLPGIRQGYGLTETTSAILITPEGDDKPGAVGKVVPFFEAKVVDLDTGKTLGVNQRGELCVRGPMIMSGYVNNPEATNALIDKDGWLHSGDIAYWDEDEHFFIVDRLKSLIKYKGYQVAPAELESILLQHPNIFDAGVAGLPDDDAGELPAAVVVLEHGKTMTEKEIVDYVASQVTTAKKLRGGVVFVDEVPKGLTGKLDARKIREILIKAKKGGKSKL
#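 Purified P. pyralis luciferase (10nM final) in 50mM Tris acetate pH 7.5, 10mM Mg acetate, 0.01% Tween-20, 0.05% BSA with 10uM D-luciferin and 10uM ATP. Compounds titrated qHTS. Luminescence imaged on CCD.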
# NPR1 antag – antagonists of human natriuretic peptide receptor Npr1 | P16066 | HEK293 hNpr1 GloSensor cGMP, ANP-stimulated luminescence | Potency, µM (highest dose often 46.3 µM), without a hit: at the highest dose activity change, negative = inhibition, actives largely listed as inhibitors | hit rate 1.6% among 76,000 | AID 1347048; calls by dose curve; note: nearly all actives have a fitted effect of over 60% in size
#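 HEK293 cells stably expressing human Npr1 and cGMP GloSensor pGS-40F, loaded 2 h with 2% GloSensor reagent, given compound 30 min at room temperature. Luminescence read before and 20 min after 0.1 nM hNppA.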
# HEK293 tox – cytotoxic compounds in HEK 293 cells; AID 1345083; hit rate 6.6% among 94,000; Potency, µM (doses to about 115 µM), without a hit: top-dose activity change, negative = cytotoxicity, actives largely listed as inhibitors; HEK 293 viability, ATP luminescence (CellTiter-Glo), 48-72 h; note: nearly all actives have a fitted effect of over 60% in size
#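 ATP-coupled CellTiter-Glo luminescence served as viability read-out, recorded 10 min after reagent addition at room temperature. HEK 293 cells, 250 cells/well, had been incubated with pintool-transferred compound for 48 or 72 hr at 37 degree Celsius.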
# NIH3T3 tox – kills NIH 3T3 cells. NIH 3T3 viability, CellTiter-Glo ATP luminescence, 48-72 h. hit rate 4.3% among 94,000. Potency, µM (titrated, usually from 96.7 µM), for the others: at the highest dose activity change, negative = cytotoxicity, actives largely listed as inhibitors; note: nearly all actives have a fitted effect of over 55% in size
#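 Mouse fibroblast NIH 3T3 cells, 400 per well, received compound via pintool and were incubated for 48 or 72 hr prior to CellTiter-Glo ATP luminescence measurement.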
# Active calls of the source: *; i = inactive; ? = inconclusive; · = not tested or not shown; [ ] = dose if it differs, or a comment. Unless noted, calls come from the whole dose curve; as a rule, active = well fitted curve in the direction sought with a large enough effect; inconclusive = small, poorly fitted or top-dose-only effect, or another doubt; inactive = no such curve, though single readings can be large; an effect the other way counts as inactive or inconclusive. % is set by controls: 0 for no effect and ±100 for the full control effect; potency is the fitted concentration of half-maximal effect.
SMILES,Luciferase inh,NPR1 antag,HEK293 tox,NIH3T3 tox
COc1cccc(-c2cc(C3CCN(C(=O)Nc4ccc(C)cc4C)CC3)[nH]n2)c1,i,-19%,45µM*,?
O=C(NC1CCN(c2ccc3nnc(C4CC4)n3n2)C1)C1CC1 (stereo not drawn),·,·,-2%[172 µM],-24%[138 µM]
CC1Oc2ccc(NC(=O)c3ccc(F)cc3F)cc2CN(Cc2ccccc2Cl)C1=O (stereo not drawn),i,-21%,50µM*,?
Cc1nn2c(c1-c1ccccc1[S+](C)(=O)[O-])N(Cc1ccccc1)CCC2,i,-2%[70.6 µM],?,10µM*
Cc1nn(-c2ccccc2)c2c1C(C)N(CC1CN(C(=O)NC(C)C)C1)C2=O (stereo not drawn),·,·,-6%,-20%
CC(=O)Nc1ccc(CN(C)Cc2ccc(-c3ccccc3)cc2)cc1,i,-10%[70.6 µM],79µM*,?
O=C(NC1CN(c2ccnc3ccnn23)C1)c1ccc(Cl)cc1,·,·,-19%[172 µM],?
O=C(CN1C(=O)C(Oc2ccc(F)cc2)C12CCCCC2)NCC1CC1 (stereo not drawn),·,·,?,-21%
Cc1cc(C)cc(C(=O)N2CCCN(c3cc(-c4ccc(Cl)cc4)[nH]n3)CC2)c1,i,-27%,45µM*,?
CC(=O)N1CCCC(COc2ccccc2C(=O)N2CCC(C)CC2)C1 (stereo not drawn),·,·,-15%,-24%
CCN1CCN(C(=O)c2cc(-c3cc(Cl)cc(Cl)c3)nc3c2cnn3C)CC1,·,·,-2%,-25%
COc1cccc(CC(=O)N2CCC(C3CCN(C(C)=O)CC3)C2)c1 (stereo not drawn),·,·,-4%,-22%
CN(C)C(=O)C1CCc2nnc(-c3ccc(F)cc3)n21 (stereo not drawn),·,·,4%[172 µM],0%[138 µM]
O=C(NCc1cccc(Cl)c1)c1cnc2c(c1)N(C(=O)Cc1ccc(O)cc1)CCC2,i,-9%[70.6 µM],?,?
CC(C)C[C@@H]1N[C@H](C(=O)N2CCOCC2)Cc2c[nH]c3cccc1c23,i,4%[70.6 µM],-5%[172 µM],0%[174 µM]
c1ccc(-c2nc3c(c(NCC4OCCc5ccccc54)n2)CCNC3)nc1 (stereo not drawn),?,-3%,?,40µM*
COc1ccc(Nc2nc(-c3c(C)noc3C)cc3cc(CN(C)C)oc23)cn1,i,-1%[70.6 µM],79µM*,79µM*
Cc1noc(C)c1-c1cc2c(cc(C)n2CCN(C)C)c(-c2cccnc2)n1,i,-13%[70.6 µM],71µM*,?
CCn1ccnc1C1CCN(c2nc3ccccc3o2)CC1,?,0%,-17%,-6%
Cc1nc(-c2ccccc2)n(CC(=O)Nc2ccc(Cl)cc2)c(=O)c1CCO,i,-18%,?,-29%
Cc1ccc(-c2cc(N3CCCN(C(=O)c4ccccn4)CC3)n[nH]2)cc1C,i,-1%,?,i
O=C(c1cccs1)N1CCN(c2cc(-c3cccs3)[nH]n2)CC1,i,-4%,-31%,?
COc1ccc(C(=O)N2CCOCC3(CN(Cc4ccc(F)c(Cl)c4)C3)C2)cc1OC,i,1%,?,-29%
Cc1ccc(N2Cc3c(NCCCc4ccccc4)ncnc3N(C)CC2=O)cc1,i,6%,?,?
CN(Cc1cnn(-c2ccccc2)c1)Cc1cc2ccccc2[nH]c1=O,i,5%,-1%,i
SMILES,Luciferase inh,NPR1 antag,HEK293 tox,NIH3T3 tox
O=C(Cc1ccc(Cl)cc1)N1CCC2(CC1)CN(C1CCC1)CC2CO (stereo not drawn),i,-27%,?,?
NCc1cccc(-c2cc(C(F)(F)F)ccc2Cl)c1,·,·,71µM*,?
CC1(C)[C@H]2CC[C@@H](CNC(=O)c3cccc4[nH]ccc34)[C@@H]1C2,i,-3%[70.6 µM],?,?
O=C(c1ccn[nH]1)N1CC=C(c2cnc3cnc(-c4ccccc4)cn23)CC1,i,-1%[70.6 µM],-21%[172 µM],22µM*
O=C(NC1CCCc2c1[nH]c1ccc(F)cc21)c1n[nH]c2c1CCC2 (stereo not drawn),i,-27%,35µM*,35µM*
COc1ccc(-c2nc(C(C)C)nc3c2CCN(C(=O)Nc2ccc(Cl)cc2)CC3)cc1,i,0%,?,35µM*
COc1cccc(-c2cc3c(=O)n(CCNC(=O)Cc4cccc(F)c4)ccn3n2)c1,11µM*,-3%,?,?
O=C(NC1CCCCC1)C1CCN(C(=O)c2ncn3c2COC(c2ccc(Cl)cc2)C3)CC1 (stereo not drawn),?,-3%,-19%,1%
CN1CC(=O)N(C2CCCC2)Cc2c(NCc3cccc(C(F)(F)F)c3)ncnc21,·,·,35µM*,?
CN(C)C(=O)c1nc(-c2cccc(C(F)(F)F)c2)c2ccccn12,i,-1%[70.6 µM],?,?
CCNC(=O)N1CCC2(CC1)CN(c1ccccc1)C2=O,i,8%,-7%,i
Cc1cn2nc(C(=O)NCCCc3ccccc3)cc2c(=O)[nH]1,14µM*,15%,-24%,-25%
O=C(C1CC1)N1CCC(O)(c2csc(CN3CCc4ccccc4C3)n2)CC1,i,4%[70.6 µM],?,?
Cc1cc(F)ccc1NC(=O)CN1C(=O)NC2(CCC(C(C)(C)C)CC2)C1=O (stereo not drawn),i,-2%,?,40µM*
C[C@H](NC(=O)C[C@@H]1c2nc(NC(=O)c3ccc(F)cc3)sc2C[C@@H]2[C@](C)(CO)[C@H](O)CC[C@]21C)c1ccccc1,i,-9%,32µM*,?
COc1ccc(-c2ccc(C(=O)NCc3ccccc3F)c(Cl)c2)nn1,·,·,?,-30%
CN(C)C(=O)N1CCCN(c2ccc3nnc(C4CC4)n3n2)CC1,·,·,-14%[172 µM],-26%[138 µM]
CCOC(=O)COC1CCN(C(=O)CC2CCCC2)CC(=O)N(C)c2ccccc21 (stereo not drawn),·,·,i,?
O=C(NCCCc1ccccc1)C1CCCCN1Cc1ccc(-c2ccsc2)cc1 (stereo not drawn),·,·,?,35µM*
O=C(NCCNC(=O)c1ccc(-c2cncnc2)cc1)c1ccccc1,·,·,0%,-2%
Cc1ccc(N2C(=S)N[C@H]3[C@@H](O)[C@H](O)C[C@@H](C(=O)N4CCCCC4)[C@H]32)cc1,16µM*,3%[70.6 µM],i,i
Cc1ccc(CN2CC[C@H](c3nc4ccc(C)cc4[nH]3)C2)cc1,i,-14%[70.6 µM],?,?
O=C1NC(=NC2CCCCC2)C2(CCN(CC3CCCCC3)CC2)N1c1cc(F)cc(F)c1,·,·,-12%,-19%
CN(C)C(=O)c1ccc(-c2ccc(N3CCCCCC3)nc2)cc1,18µM*,-23%,32µM*,?
Cc1nn(-c2ccccc2)c2c1C(C(C)C)N(C1CN(C(=O)Cc3ccccn3)C1)C2=O (stereo not drawn),·,·,?,-36%
